Laboratory results: paper PMC8384837, “Expanding the binding specificity for RNA recognition by a PUF domain”

Legend:
Test in all cases: yeast three-hybrid, YBZ-1, SC-Leu-His + 0.5 mM 3-AT, 4 days
Settings in all cases: tags: N-Gal4 AD-HA kept; label: inside an RPR1-promoter hybrid RNA with tandem MS2 sites; ssRNA
[1] = molecular target: PUM1 PUF domain R5-RRR (Homo sapiens, UniProt Q14671 828-1176, C1007R;Q1011R)
Method in brief: (§1)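 Pumilio-1 PUF domain libraries, randomized at the three base-contacting residues of each repeat, were co-expressed with matching RNA elements from a centromeric plasmid in strain YBZ-1, which carries a LexA–MS2 coat fusion and a HIS3 reporter. Transformants grew for four days on SC-Leu (input) or on SC-Leu-His + 0.5 mM 3-AT (selection), and the repeat regions were PCR-amplified and Illumina-sequenced. The interaction score is the log change in variant frequency from input to selection. That logarithm is base 2, with a pseudocount of 1 where a variant was absent.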

[2] = molecular target: PUM1 PUF domain R8-KFF (Homo sapiens, UniProt Q14671 828-1176, N1122K;Y1123F;Q1126F)
Method in brief: as §1

[3] = molecular target: PUM1 PUF domain R1-YVR (Homo sapiens, UniProt Q14671 828-1176, S863Y;R864V;Q867R)
Method in brief: as §1

[4] = molecular target: PUM1 PUF domain R8-RYE (Homo sapiens, UniProt Q14671 828-1176, N1122R;Q1126E)
Method in brief: as §1

[5] = molecular target: PUM1 PUF domain R8-HFV (Homo sapiens, UniProt Q14671 828-1176, N1122H;Y1123F;Q1126V)
Method in brief: as §1

Chain of PUM1 PUF domain R8-KFF (Q14671 828-1176 N1122K/Y1123F/Q1126F): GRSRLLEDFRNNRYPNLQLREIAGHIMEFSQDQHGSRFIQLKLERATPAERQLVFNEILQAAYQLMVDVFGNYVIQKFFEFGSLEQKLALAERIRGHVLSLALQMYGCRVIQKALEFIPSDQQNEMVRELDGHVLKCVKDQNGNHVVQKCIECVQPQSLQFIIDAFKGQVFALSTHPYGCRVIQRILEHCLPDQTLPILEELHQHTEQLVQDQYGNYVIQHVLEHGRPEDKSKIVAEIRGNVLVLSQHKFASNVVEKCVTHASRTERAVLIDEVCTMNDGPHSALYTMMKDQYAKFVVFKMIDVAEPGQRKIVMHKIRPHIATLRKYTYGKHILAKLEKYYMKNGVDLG
Chain of PUM1 PUF domain R5-RRR (Q14671 828-1176 C1007R/Q1011R): as the sequence (Q14671 828-1176 N1122K/Y1123F/Q1126F) above, with C180R, Q184R, K295N, F296Y, F299Q counted along it
Chain of PUM1 PUF domain R1-YVR (Q14671 828-1176 S863Y/R864V/Q867R): as the sequence (Q14671 828-1176 N1122K/Y1123F/Q1126F) above, with S36Y, R37V, Q40R, K295N, F296Y, F299Q counted along it

## GGCUAGAACUAGUGGAUCCCCCGGCGCCCGGCGGCUCGAGCCCGGGUAAGUGUGAAUAGUCUGCAUGCCGCCGGGCGCCAUGCCUGCAGGUCGACUCUAGAAAACAUG
[1]
  binding signal: 1.36 log2 enrichment (interaction score)

## GGCUAGAACUAGUGGAUCCCCCGGCGCCCGGCGGCUCGAGCCCGGGUAAGGGUAAAUAGUCUGCAUGCCGCCGGGCGCCAUGCCUGCAGGUCGACUCUAGAAAACAUG
[2]
  binding signal: 2.27 log2 enrichment (interaction score)

## GGCUAGAACUAGUGGAUCCCCCGGCGCCCGGCGGCUCGAGCCCGGGUAAGUGUAAAUGGUCUGCAUGCCGCCGGGCGCCAUGCCUGCAGGUCGACUCUAGAAAACAUG
[3]
  binding signal: 3.38 log2 enrichment (interaction score)

## GGCUAGAACUAGUGGAUCCCCCGGCGCCCGGCGGCUCGAGCCCGGGUAAGCGUAAAUAGUCUGCAUGCCGCCGGGCGCCAUGCCUGCAGGUCGACUCUAGAAAACAUG
[4]
  binding signal: 3.48 log2 enrichment (interaction score)
[2]
  binding signal: 2.98 log2 enrichment (interaction score)
[5]
  binding signal: 3.91 log2 enrichment (interaction score)
